Compound activity (PubChem BioAssay)
Rows were chosen to be rich in hits. Some 4.9% of all compounds tested hit in one or more screens of this group.
Platelet DG rel: platelet dense granule release activity. inhibition, %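 (compounds screened at 7.5 µM in platelet-rich plasma)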. AID 1663. human platelet-rich plasma, SFLLRN dense granule ATP release, luminescence. hit rate 0.22% among 300,000;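 active = mean replicate score, as percent of positive control, at or above 50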
HSF1 inh: HSF1 inhibition; NIH3T3-HGL HSE-luciferase, MG132-induced, luminescence 8 h; active compounds read low; activity change, negative = inhibition, % at 7.5 µM (by protocol); hit rate 0.77% among 300,000;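 active = more than half of replicate wells show activity change below -50%, luminescence cut by over half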;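 also: luciferase reports HSF-1 transcriptional activity via heat shock element; 0% = median of DMSO wells and -100% = zero luminescence signal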
MPTP inh: blocks calcium-induced mitochondrial swelling | isolated mouse mitochondria, Ca2+ swelling absorbance, 30 min | inhibition, % at 10 µM | hit rate 1.4% among 360,000;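 active = inhibition of 50% or more, scaled per plate between neutral and stimulator controls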;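 also: 0% = DMSO wells given calcium and 100% = 1 mM EGTA wells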
HSP90 inh: HSP90 refolding inhibition in rabbit reticulocyte lysate; luciferase refolding luminescence, 3 h; inhibition, % at 5.6 µM; hit rate 0.91% among 290,000; AID 1789;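 active = inhibition above the screen-wide mean plus 3 SD, computed separately per campaign, cut at about 16% in these data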;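 also: 0% = DMSO wells and 100% = 60 µM geldanamycin wells; inhibitors lower the luminescence because luciferase stays unfolded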
dFosB activator: mouse delta FosB homodimer activation; P13346; purified delta FosB, TAMRA-CDK5 oligo fluorescence polarization; percent of positive-control signal above neutral wells; activation, % at 25 µM; hit rate 0.99% among 340,000;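 active = mean activation above about 17%, with every replicate also reaching it, limit read from the data, passing the limit was not always enough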
Target sequence (P13346 whole entry, looked up): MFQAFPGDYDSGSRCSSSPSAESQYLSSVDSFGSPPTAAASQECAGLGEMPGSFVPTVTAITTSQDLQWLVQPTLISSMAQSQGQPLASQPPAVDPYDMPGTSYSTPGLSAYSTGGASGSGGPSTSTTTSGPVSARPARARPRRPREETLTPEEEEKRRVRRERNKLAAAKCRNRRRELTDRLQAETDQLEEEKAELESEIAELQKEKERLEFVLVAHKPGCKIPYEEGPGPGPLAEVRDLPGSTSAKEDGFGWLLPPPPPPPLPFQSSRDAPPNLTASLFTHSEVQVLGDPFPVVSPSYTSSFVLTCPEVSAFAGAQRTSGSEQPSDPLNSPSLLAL
HSF1 activator: increases HSF-1 driven luciferase reporter signal; NIH3T3-HGL HSF-1 luciferase reporter, MG132, 8 h; 100% = twice DMSO control signal; activation, % at 9 µM; AID 504408; hit rate 1.7% among 300,000;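 active = mean replicate activation of at least 50% with a set share of replicates each reaching 50%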;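 also: 0% = median of the neutral control wells and 100% = twice that signal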
MPTP counter: mitochondrial membrane potential, counter-screen | shares compounds with MPTP inh | isolated mitochondria, Rhodamine 123 fluorescence | inhibition, % at 10 µM | hit rate 78% among 5,000 | AID 624504; in the data active = inhibition above about 22%;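 also: 0% = DMSO vehicle and 100% = positive control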
MPTP abs DR: dose response confirmation of mitochondrial permeability transition pore inhibitors. hit rate 58% among 780. IC50, µM. isolated mitochondria swelling, absorbance. shares compounds with MPTP inh; in the data active = IC50 below about 20 µM
MPTP cs DR: MPTP inhibitor counter-screen activity, dose response; isolated mitochondria counterscreen, fluorescence read-out; shares compounds with MPTP inh; hit rate 49% among 780; IC50, µM; AID 651564; in the data active = IC50 below about 80 µM
* marks the source's active call; other numbers are inactive results; i = inactive; · = not tested or not shown; + = active, no number; ! = a repeat was not active.

SMILES	Platelet DG rel	HSF1 inh	MPTP inh	HSP90 inh	dFosB activator	HSF1 activator	MPTP counter	others
Brc1ccc2[nH]cc(C=NN3CCCCCC3)c2c1	·	·	2	·	-18	·	·
CC(Cc1ccccc1)/[N+]([O-])=C\c1ccc(C(F)(F)F)cc1 (stereo not drawn)	11	7	0	·	2	10	·
N#Cc1ccc(NC(=O)CN2C(=O)NC3(CCCCCCC3)C2=O)cc1Cl	·	·	-1	·	-3	·	·
O=S(=O)(c1cc(Cl)cc(Cl)c1)N1Cc2cc(-c3cccc(F)c3)ccc2-n2nncc2C1	·	·	-2	·	·	·	·
CCCCCSc1cc(OC)c(CCN)cc1OC	-8	7	97*	2	-2	-4	-20	MPTP abs DR=3.4*;MPTP cs DR=77*
O=C1C=C2C=C[C@@H]3CC2(O1)[C@H]1CCCCN31	·	·	2	·	3	·	·
CCC(=Nc1ccc2c(c1)CCC2)c1c(O)n(C)c(=O)n(C)c1=O	23	-10	-4	·	-6	-1	·
COc1ccc(CCNCc2ccccc2)cc1	-5	4	0	1	2	15	·
CSc1ccc(C(=O)C2CCCN(Cc3cc4ccccc4[nH]3)C2)cc1 (stereo not drawn)	0	-28	58*	3	15	-40	-8	MPTP abs DR=5.9*;MPTP cs DR=25*
CC(C)CN1CCN(Cc2ccc(F)cc2Cl)CC1CCO (stereo not drawn)	2	-6	3	0	-13	-13	·
Cc1[nH]c2ccc(O)cc2c1CCN	·	·	-2	·	2	·	·
CCOC(=O)[C@]12Cc3cc(OC)ccc3[C@H]1N(CC(=O)OC)C(=O)c1cc(OC)ccc12	·	·	-3	·	·	·	·
Cc1cccc(OP(=O)(NCc2ccccc2)Oc2cccc(C)c2)c1	-4	4	4	5	-8	18	·
COc1cc(CCN)ccc1O	·	·	-1	·	4	·	·
CCOC(=O)c1ccc(N=C(CC)c2c(O)n(C)c(=O)n(C)c2=O)cc1	1	-41	90*	1	-8	-44	3	MPTP abs DR=2.1*;MPTP cs DR=23*
Nc1c2c(nc3sc4c(c13)CCCC4)CCCCC2	-13	5	6	-4	-8	-19	·
CCOC1=C(N2CC2)C(=O)C(OCC)=C(N2CC2)C1=O	·	·	0	·	-4	·	·
O=[N+]([O-])c1cnc[nH]1	2	6	-2	·	1	4	·
CN1C(=O)/C(=C\c2ccc(N3CCCCCC3)cc2)C(=O)NC1=S	8	9	71*	0	0	2	-10	MPTP abs DR=i;MPTP cs DR=57*
CSc1ncc(/C=C2/C(=O)NC(=O)N(C3CCCCC3)C2=O)cn1	12	-1	90*	4	-1	2	-10	MPTP abs DR=3.4*;MPTP cs DR=>80
C/C(CC(c1ccccc1)c1c(O)c2ccccc2oc1=O)=N\Nc1ccc([N+](=O)[O-])cc1[N+](=O)[O-] (stereo not drawn)	3	0	90*	1	-3	1	77*
O=C1NC(=O)N(c2ccccc2)C(=O)/C1=C/C=C/c1ccco1	9	8	1	2	-13	9	·
CNc1ccc2oc(C[C@H]3O[C@@]4(CC[C@H]3C)O[C@H]([C@H](C)C(=O)c3ccc[nH]3)[C@H](C)C[C@H]4C)nc2c1C(=O)O	28	-20	96*	·	-2	-20	-23
OC(c1cccc(Cl)c1)(c1cccc(Cl)c1)C1CN2CCC1CC2 (stereo not drawn)	-3	11	72*	3	-10	29	-10
CCN1/C(=C/C=C/C2=[N+](CC)c3ccccc3C2(C)C)C(C)(C)c2ccccc21	·	·	+	·	·	·	92*
C[C@]12CCC(=O)C(O)=C1CC[C@@H]1[C@@H]2CC[C@]2(C)C(=O)CC[C@@H]12	-4	-4	4	3	1	-14	·
CCN(CCCl)c1cc(CN(C)C)cc(NC(=O)c2ccc(C(=O)Nc3cc(CN(C)C)cc(N(CC)CCCl)c3)cc2)c1	·	·	82*	·	38*	·	-32
CCN(CC)S(=O)(=O)c1ccc(C)c(NCC(=O)Nc2ccc(C#N)c(Cl)c2)c1	4	17	77*	-3	3	24	87*
